Our source for the growth values is PubChem BioAssay (NCI).

Compounds without any hit were thinned out: in the full panel of roughly 83,000, 20% have a hit.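 Activity criterion: percent growth below 10, measured after cells in 96-well plates were exposed to a single compound concentration for 48 hours.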 Unmarked numbers belong to inactive results. Calls of active or inactive are those of the source.

This assay concerns HOP-92 NSCLC. Nature of the assay: NCI-60 one-dose screen, 48 h (100 = growth as untreated, 0 = no growth, -100 = all killed). The following applies: 10 µM unless noted. The procedure:
Growth inhibition of the HOP-92 human Non-Small Cell Lung tumor cell line is measured as a screen for anti-cancer activity. Cells are grown in 96 well plates and exposed to the test compound for 48 hours. Compounds are tested at a single concentration, which is 10^-5 M for most compounds. The reported endpoint is percent growth (GI% or GIPRCNT), where numbers from 0 - 100% represent growth inhibition, and numbers from -100% - 0 represent cell death. For example, a value of 40 represents 60% growth inhibition. A value of 0 means no net growth occurred over the course of the experiment. A value of -40 indicates 40% of cells at the beginning of the experiment died by the end of the experiment. A value of -100 means all cells are dead at the end of the experiment.
NCI-60 Human Tumor Cell Lines Screen was performed using the standard one-dose NCI protocol, which is described in more detail at https://dtp.cancer.gov/discovery_development/nci-60/default.htm.
Compounds with GIPRCNT values below 10 were considered active. Activity score was based on GIPRCNT using the following formula: […]
Score is 0 for GIPRCNT values of 100 or above, 50 for GIPRCNT values of 0, and 100 for GIPRCNT values of -100.
On to `COc1ccc(C2OC(c3cc(-c4cc5ccccc5o4)nn3-c3ccccc3)=NN2C(C)=O)cc1` (stereo not given), for which the growth was 74.1%.

Consider `CC(C)n1c(NCCc2ccc(O)c(O)c2)nc2c1c(=O)n(C)c(=O)n2C`, for which the growth is 83.7%.

Turning to `CN1C/C=C\CCOc2cccc(c2)-c2ccnc(n2)Nc2cccc(c2)C1`, the growth is -15.5% (active). With `COc1cc(-c2cc(-c3ccc(Nc4ccnc5cc(Cl)ccc45)cc3)nc(N3CCOCC3)n2)cc(OC)c1OC` the figure was 85.8%.

On to `CC1(O)CCC2CC3OC3(C)CCC3OC3(C)C(O)CC1C2(C)C` (stereo not given), for which the growth is -15.9% (active). For `COc1cc2c(cc1O)c(=O)n(CCN(C)C)c1c3cc4c(cc3ncc21)OCO4`, the growth is -16.6% (active). Then `Oc1ccc(/C=N/Nc2nnc(N/N=C/c3ccc(O)cc3O)c3ccccc23)c(O)c1`, with -35.8% (active); and `Cc1ccc(NC(=O)NC(=O)CSc2nc3ccccc3nc2C)cc1`, with 36.1%; and `CC(CCCC(=O)O)c1ccoc1` (stereo not given), with 108%. With `COc1cc2cc(NCc3ccc(F)cc3)nc(C)c2cc1OC` the figure was 25.3%. Turning to `O=C1CC(c2ccc3c(c2)OCO3)c2ncn(-c3ccc(Cl)cc3)c2N1` (stereo not given), the growth was 69.7%. Then `COc1cccc(Nc2ncnn3ccc(CN4CC[C@@H](N)[C@H](O)C4)c23)c1`, with 26.3%; and `Cc1sc2c(c1C)c(=O)nc1c(-c3nc(-c4ccccc4)cs3)n[nH]n12`, with 98.5%. Then `FC(F)(F)c1ccc(CNc2ccc(Cc3c[nH]c4ncc(Cl)cc34)cn2)cn1`, with 37.7%; and `CCN(CC)c1cc2oc3cc(N)cc(=N)c-3nc2cc1C`, with 82.1%.

For the molecule `CCc1ccc(C2=C(O)C(=O)C(c3ccc(CC)cc3)=C(O)C2=O)cc1`, the growth was -47.9% (active).

As for `CC(=O)OC1Oc2ccccc2-c2oc(=O)c(-c3cc4ccc(N(C)C)cc4oc3=O)cc21` (stereo not given), the growth is -3.58% (active).

For `CCS(=O)(=O)N1CCN(c2ccc(Nc3ncc(C(N)=O)c(NC4CC4)n3)cc2)CC1`, the growth is 87.4%.

With `CC(C)c1cc(CNc2nc(Nc3cc(C4CC4)[nH]n3)cc(N3CCN(C)CC3)n2)on1`, the growth is -10.9% (active). With `Cc1c(Cn2c(C)nc3c(C(=O)O)cc(N4CCOCC4)cc32)cccc1C(F)(F)F` the figure was 88.3%; with `O=C(COc1ccc(/C=C2\Cc3ccc(Cl)cc3C2=O)cc1)Nc1nccs1`, 77.5%; with `CC(C)(C)c1cnc(CSc2cnc(NC(=O)C3CCNCC3)s2)o1`, -8.65% (active). With `Nc1c2c(c(O)c3c1=C(CO)C=N3)=NCCS2=O` (stereo not given) the figure was -54.3% (active); with `Nc1nc(=S)c2ncn(C3OC(COC(=O)c4ccc(Cl)cc4)C(OC(=O)c4ccc(Cl)cc4)C3OC(=O)c3ccc(Cl)cc3)c2[nH]1` (stereo not given), 82.7%.

With `NC[C@@](O)(c1ccc(Cl)cc1)c1ccc(-c2cn[nH]c2)cc1`, the growth was -1.15% (active). With `C=CC(=O)N1CCC(Oc2cc3c(Nc4ccc(Cl)c(Cl)c4F)ncnc3cc2OC)CC1` the figure was -29.7% (active). Then `Cc1ccc2oc(=O)cc(-c3cc(-c4cc5ccccc5oc4=O)nc(N)c3C#N)c2c1`, with 40.1%; and `CNC(=O)c1cccc2cc(Oc3ccnc4cc(OCC5(N)CC5)c(OC)cc34)ccc12`, with 64.6%; and `CNC(=O)c1nn(C)c2c1C(C)(C)Cc1cnc(Nc3ccc(N4CCN(C)CC4)cc3)nc1-2`, with 3.76% (active).

In the case of `Oc1ccc(C(c2ccc(O)cc2)C(Cl)(Cl)Cl)cc1`, the growth was 56.1%.

`Cc1[nH]c(/C=C2\C(=O)Nc3ccc(F)cc32)c(C)c1C(=O)NC[C@H](O)CN1CCOCC1`: the growth is 14.5%. In the case of `O=C(NC[C@H](O)CO)c1ccncc1Nc1ccc(I)cc1F`, the growth was -25.4% (active). Then `N#Cc1c(C(F)(F)F)cc(Nc2ccc3nc(NCCN4CCCC4)oc3c2)n2c1nc1ccccc12`, with 51.2%; and `COc1ccc(Br)cc1NC(=O)Nc1cccc2c1ccn2Cc1ccnc(N)c1`, with -7.4% (active). As for `CCCC(=O)OCC1OC(n2cnc3c(=S)nc(N)[nH]c32)C(OC(=O)CCC)C1OC(=O)CCC` (stereo not given), the growth is 11%. Then `O=c1nc2c(-c3nc4ccccc4s3)n[nH]n2c2sc3c(c12)CCCC3`, with 90.7%. Consider `Cc1c(N)ccc(-c2ccc(N)c(C)c2S(=O)(=O)O)c1S(=O)(=O)O`, for which the growth is 86.1%. With `COC(=O)CNC(=O)[C@@H](OC)[C@@H]1Cc2cc3cc(OC4CC(OC5CC(O)C(O)C(C)O5)C(O)C(C)O4)c(C)c(O)c3c(O)c2C(=O)[C@H]1OC1CC(OC2CC(OC3CC(C)(O)C(O)C(C)O3)C(O)C(C)O2)C(O)C(C)O1` (stereo not given in full) the figure was 9.61% (active). Then `COc1cnc2c(c1)C(=O)c1c-2n(CCCN2CCOCC2)c(=O)c2cc(Cl)ccc12`, with 70.4%; and `COc1cc(Nc2ncc(F)c(Nc3ccc4c(n3)N(COP(=O)(O)O)C(=O)C(C)(C)O4)n2)cc(OC)c1OC`, with -39.5% (active).
